# Only some compounds are listed: those with a hit (about 6.3% of all), similar ones and a draw of the others.
# HepG2 viability – HepG2 cytotoxicity, counter-screen for TGF-b inhibitors. HepG2 CAGA-GFP viability, ATP luminescence, 18 h. Potency, µM (top dose mostly 46.1 µM), inactives show top-dose activity change, negative = cytotoxicity, hits mostly cytotoxic. 0.76% of 410,000 active
#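 CellTiter-Glo luminescence gave cytotoxicity after 18 hours at 37 degrees C. The cells were HepG2 CAGA-GFP in 1% FBS DMEM, stimulated with 500 pg/mL TGF-beta after compound addition. %Activity was normalised to no-cell wells (complete cell-killing) and DMSO (no toxicity), and curves were fitted and classified.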
# ATXN2 expr inh – reduces ATXN2 reporter expression in HEK-293 cells; HEK-293 ATXN2-luciferase reporter, luminescence, 24 h; Potency, µM (highest dose often 57 µM), without a hit: at the highest dose activity change, negative = inhibition, hits mostly inhibitors; 0.72% of 360,000 active; AID 1745845; also: % is scaled to controls: 0 for no effect and ±100 for the full control effect; nearly all actives have a fitted effect of over 55% in size
#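 ATXN2-luciferase reporter cells (luciferase flanked by upstream and downstream ATXN2 gene portions) were treated 24 h at 37 °C with compounds at up to 57 uM. SteadyGlo luminescence gave expression; GF-AFC fluorescence gave viability.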
# RORgamma inh – blocks mouse ROR gamma transcriptional activity | P51450 | Drosophila S2 Gal4-RORgamma UAS-luciferase reporter, 20 h | Potency, µM (highest dose often 53.6 µM), without a hit: at the highest dose activity change, negative = inhibition, usual class: inhibitors | 5.4% of 310,000 active | AID 2551; also: % is scaled to controls: 0 for no effect and ±100 for the full control effect; nearly all actives have a fitted effect of over 60% in size
# Target sequence (P51450 whole entry, looked up, the tested form may be a part): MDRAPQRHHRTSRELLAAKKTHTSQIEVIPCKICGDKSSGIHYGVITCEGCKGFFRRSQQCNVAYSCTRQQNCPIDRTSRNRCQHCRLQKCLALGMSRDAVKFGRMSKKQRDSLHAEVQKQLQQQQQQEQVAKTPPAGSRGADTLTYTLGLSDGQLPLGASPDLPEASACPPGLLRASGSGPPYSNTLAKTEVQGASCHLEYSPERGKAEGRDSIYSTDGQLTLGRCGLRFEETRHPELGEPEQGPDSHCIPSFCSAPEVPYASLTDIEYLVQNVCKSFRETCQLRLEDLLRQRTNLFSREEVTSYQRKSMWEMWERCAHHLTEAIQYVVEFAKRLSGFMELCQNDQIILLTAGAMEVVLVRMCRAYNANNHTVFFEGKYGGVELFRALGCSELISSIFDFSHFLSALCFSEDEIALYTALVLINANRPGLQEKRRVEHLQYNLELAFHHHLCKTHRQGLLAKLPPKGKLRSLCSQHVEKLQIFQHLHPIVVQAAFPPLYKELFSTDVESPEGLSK
#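 Drosophila Schneider cells stably carrying a metallothionein-driven Gal4 DBD–ROR gamma fusion and a UAS-Photinus luciferase reporter were exposed to compound for 1 hr, then induced with copper sulfate (700 uM final) for 20 hr at ambient temperature before luminescence reading.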
# Gal4-VP16 FLuc – counter-screen for ROR gamma inhibitors: Gal4-VP16 reporter; Drosophila S2 Gal4-VP16 UAS-luciferase, luminescence, 20 h; Potency, µM (highest dose often 53.6 µM), without a hit: at the highest dose activity, negative = inhibition, hits mostly inhibitors; 3.5% of 310,000 active; AID 2546;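 also: Gal4-VP16 expression switched on by copper sulfate through the metallothionein promoter; % is scaled to controls: 0 for no effect and ±100 for the full control effect; nearly all actives have a fitted effect of over 50% in size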
# ATXN viability – reduces viability in counter-screen for ATXN expression inhibitors. 0.49% of 400,000 active. AID 651635. S2 cells (HEK-293 line with an ATXN2-luciferase reporter) viability, CellTiter-Fluor protease fluorescence, 24 h. Potency, µM (top dose mostly 56.7 µM), most hits filed as cytotoxic; also: nearly all actives have a fitted effect of over 40% in size
# TGFb inhibitor – blocks TGF-b signaling; Potency, µM (highest dose often 46.1 µM), inactives show top-dose activity, negative = inhibition, usual class: inhibitors; 1.2% of 410,000 active; HepG2 CAGA-GFP TGF-b/SMAD3 reporter, GFP fluorescence, 18 h; TGF-beta stimulated, 500 pg/mL final; AID 588855; also: % is scaled to controls: 0 for no effect and ±100 for the full control effect; nearly all actives have a fitted effect of over 65% in size
#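 Smad-responsive CAGA-GFP expression was quantified in HEPG2 cells exposed to compounds and 500 pg/mL final TGF-beta for 18 h at 37 degrees C; unstimulated wells defined full inhibition.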
# The depositor's hits bear a star; i = inactive; u = inconclusive; x = no result given; ! = not confirmed by another sample; [ ] = another dose, or the depositor's remark. Calls follow the shape of the dose curve; as a rule, active = well fitted curve in the direction sought with a large enough effect; inconclusive = small, poorly fitted or top-dose-only effect, or another doubt; inactive = no such curve, though single readings can be large; an effect the other way counts as inactive or inconclusive. Potency is read from the fitted curve at half-maximal effect.
SMILES,HepG2 viability,ATXN2 expr inh,RORgamma inh,Gal4-VP16 FLuc,ATXN viability,TGFb inhibitor
CSCC[C@H](N)C(=O)N[C@@H](CCC(=O)O)C(=O)N[C@H](C(=O)NCC(=O)N[C@@H](Cc1c[nH]c2ccccc12)C(=O)N[C@@H](Cc1ccc(O)cc1)C(=O)N[C@@H](CCCNC(=N)N)C(=O)N[C@@H](CO)C(=O)N1CCC[C@H]1C(=O)N[C@@H](Cc1ccccc1)C(=O)N[C@@H](CO)C(=O)N[C@@H](CCCNC(=N)N)C(=O)N[C@H](C(=O)N[C@H](C(=O)N[C@@H](Cc1cnc[nH]1)C(=O)N[C@@H](CC(C)C)C(=O)N[C@@H](Cc1ccc(O)cc1)C(=O)N[C@@H](CCCNC(=N)N)C(=O)N[C@@H](CC(N)=O)C(=O)NCC(=O)N[C@@H](CCCCN)C(=O)O)C(C)C)C(C)C)C(C)C,x,x,1%,-7%,x,x
O=C(Nc1cccc2cccnc12)c1ccc(F)cc1,-5%,x,x,x,x,u
O=C(Nc1ccc(S(=O)(=O)N2CCCC2)cc1)c1ccc([N+](=O)[O-])o1,13µM*,u,x,x,x,u
O=C(/C=C/c1ccco1)NC(=S)Nc1ccccc1N1CCOCC1,-34%,-6%,2.8µM*,8.9µM*,u,-28%
COc1ccc(/C=C/C(=O)Nc2cccc(C(C)=O)c2)cc1,13%,27%,3.2µM*,6.3µM*,u,10%
COc1ccc(-c2nc3cnc(N4CCOCC4)nc3n(Cc3cccs3)c2=O)cc1,x,x,15%,-1%,x,x
O=C(NCCO)c1cccc(-c2cnc3c(Nc4cccc(OC(F)(F)C(F)F)c4)nccn23)c1,-58%,u,x,x,32µM*,u
CC(C)C(NS(C)(=O)=O)c1nnc2n1CCN(Cc1ccc3cccnc3c1)CC2 (configuration not stated),x,x,x,x,i,x
CC(C)Cc1cc(CN2CCC(CO)(Cc3cccc(C(F)(F)F)c3)CC2)[nH]n1,16µM*,-17%[11.3 µM],4.5µM*,u,i,u
Cc1ccc(-n2nc3c(N4CCC(C(=O)NCc5ccccc5C)CC4)nnc(C)c3c2C)cc1,-95%,u,13µM*,u,u,18µM*
Fc1ccc(CNC(=S)Nc2ccc(Cl)cc2Cl)cc1,-12%,-3%,4µM*,5.6µM*,i,-28%
COc1cccc(C(=O)NN/C(C)=C/C(=O)C(F)(F)C(F)(F)C(F)(F)F)c1,-78%,-41%,13µM*,13µM*,i,u
CC1CN(CC(=O)NCC2(N3CCOCC3)CCCC2)Cc2cc(Cl)ccc2O1 (configuration not stated),x,x,x,x,i,x
O=C(C1CCCCC1)N1C[C@@H](O)[C@H](n2cc(C3CC3)nn2)C[C@@H]1c1ccccc1,0%,7%,x,x,i,11%
COCCN1CCN(C(=O)c2cnn(-c3nccc(-c4cc5ccccc5o4)n3)c2C2CC2)CC1,x,x,x,x,i,x
CC(C)Cn1c(-c2ccc(F)cc2)n[nH]c1=S,7%,-1%,7.1µM*,10µM*,i,-11%
COc1ccc2[nH]cc(CCNc3ncncc3-c3ccoc3)c2c1,x,x,-6%,11µM*,x,x
CC(=O)c1ccc(-c2nnc(CCC(=O)N(C)Cc3cccc4cnccc34)o2)s1,-5%,8%,1%,-2%,i,-5%
O=Nc1c(O)n(Cc2ccc(Cl)c(Cl)c2)c2ccccc12,13µM*,u,u,u,u,0%
COc1ccc(-c2cnc3n2CCCCC3)cc1,10%,-11%,u,-3%,i,u
Cc1ccccc1CNC(=O)Cn1c(=O)c2cccn2c2cccnc21,-3%,x,x,x,x,-15%
COc1ccccc1-c1n[nH]c(=S)n1Cc1ccccc1,-9%,187%,u,u,i,-3%
Cc1ccc(C(C)C)c(OC(C)C(=O)NCC2(N(C)C)CCCCC2)c1 (configuration not stated),-28%,-6%,x,x,i,0%
COc1ccccc1CCNC(=O)C1CCN(c2nnc(C)c3c(C)n(-c4ccc(C)cc4)nc23)CC1,3.5µM*!,-10%,u,u,u,u
NC(N)=N/N=C/c1ccc(OCc2ccccc2Cl)cc1,-96%,14µM*,u,u,28µM*,u
SMILES,HepG2 viability,ATXN2 expr inh,RORgamma inh,Gal4-VP16 FLuc,ATXN viability,TGFb inhibitor
Cc1ccc2nc(SCC(=O)NCC3Cc4cc(-c5ncccc5C)ccc4O3)[nH]c2c1 (configuration not stated),x,x,x,x,i,x
CCn1cc(C2N3CC4(CC)CN2CC(CC)(C3)C4=O)c2ccccc21 (configuration not stated),-3%,-4%,x,x,i,-5%
CCN(C(=O)CSc1nc(C)nc2sc(C)c(C)c12)C1CCS(=O)(=O)C1 (configuration not stated),-5%,1%,x,x,i,-3%
CCOc1ccc(N2C(=O)c3n[nH]c(-c4cccs4)c3C2c2cccc(F)c2)cc1 (configuration not stated),11µM*,u,x,x,x,u
CCCCNc1cc(NC2CCCCC2)c2c3c(onc13)-c1ccccc1C2=O,-1%,0%,x,x,i,-15%
O=C(O)CCCc1nc(-c2ccc(Cl)cc2)no1,-2%,u,0.35µM*,u,i,3%
O=C(COC(=O)c1cc(=O)[nH]c2ccccc12)NC(=O)c1ccccc1,1%,18%,x,x,i,-3%
CN(C(=O)CSc1nnc(C(F)(F)F)n1C)c1c(N)n(Cc2ccccc2)c(=O)[nH]c1=O,-17%,x,x,x,i,-1%
Cc1ccc(C)c(C(=O)N2CCC(c3nc4c(nnn4Cc4ccccc4)c(=O)[nH]3)CC2)c1,-9%,16%,x,x,i,11µM*
COc1ccc(OC)c(NC(=O)C2CCC(CNc3c(N4CCC(C)CC4)c(=O)c3=O)CC2)c1 (configuration not stated),-2%,4%,0.79µM*,-7%,i,6%
CCC(C(=O)Nc1cc(-c2nc3cccnc3s2)ccc1C)c1ccccc1 (configuration not stated),4%,50%,x,x,i,-8%
Cc1cc(C)c(S(=O)(=O)ON2C(=O)c3ccccc3C2=O)cc1C,-2%,u,14µM*,16µM*,u,0%
CCCCNC(=O)C[C@@H]1C[C@@]2(C(=O)OC)CCCCC=C2N(CCC2=CCCCC2)C1=O,x,-19%,x,x,x,x
C/C(=N/NC(=O)NC12CC3CC(CC(C3)C1)C2)c1ccccc1,1%,x,-6%,1%,u,8%
C[C@@H]1CN([C@H](C)CO)S(=O)(=O)c2ccc(C#CC3CCCC3)cc2O[C@H]1CN(C)C(=O)Cc1ccccc1,16µM*,u,x,x,22µM*,u
COCCCNC(=S)N1CCN(c2nc3ccccc3s2)CC1,-3%,-15%,u,18%,i,1%
c1cnc2c(c1)ccc1cccnc12,-12%,5.6µM*!,u,u,u,u
